Hits are enriched below; roughly 19% of the tested compounds scored in any of these assays.
KB-V1 MDR tox: qHTS assay for MDR1-selective chemotherapeutics: Primary screen using the drug-selected MDR subline cells KB-V1; hit rate 3.4% among 400,000; KB-V1 MDR cells viability, CellTiter-Glo, 72 h; Potency, µM (top dose mostly 46.1 µM), actives largely listed as cytotoxic; also: nearly all actives have a fitted effect of over 60% in size
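Drug-selected KB-V1 cells, grown in DMEM lacking phenol red with 10% FBS, receive compound titrations; after three days at 37 degrees C, surviving cell ATP is quantified by CellTiter-Glo luminescence and responses normalized and curve-fitted.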
TDP1 cell noCPT: qHTS for Inhibitors of human tyrosyl-DNA phosphodiesterase 1 (TDP1): qHTS in cells in absence of CPT; DT40 Tdp1-/- hTDP1 cells, no CPT, ATP luminescence, 48 h; Potency, µM (series often up to 46.2 µM), for the others: top-dose activity change, negative = growth inhibition, usual class: inhibitors; hit rate 15% among 420,000; AID 686978, 2013; also: nearly all actives have a fitted effect of over 55% in size
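Chicken DT40 Tdp1-/- cells complemented with human TDP1, screened without camptothecin (DMSO vehicle only), 400 cells/well. Compounds pin-transferred, cells incubated at 37 °C for at least 48 hr. Growth read as ATP-dependent luminescence (CellTiter-Glo, 30 min at RT).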
HT1080-NT tox: qHTS for induction of synthetic lethality in tumor cells producing 2HG: qHTS for the HT-1080-NT fibrosarcoma cell line; HT-1080-NT fibrosarcoma viability, CellTiter-Glo ATP luminescence, 48 h; Potency, µM (doses to about 46.1 µM), for the others: at the top dose activity, negative = less viability, most hits filed as cytotoxic; hit rate 1.6% among 360,000;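 also: NT is the 2HG producing partner of a matched IDH1 knockdown line; 0% = DMSO-treated cells and -100% = media-only wells without cells; nearly all actives have a fitted effect of over 55% in size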
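Toxicity toward the 2HG-producing NT line was scored as %Activity, normalised to DMSO and no-cell wells, from CellTiter-Glo luminescence after 48 hours' treatment.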
HT1080 IDH1KD tx: qHTS for induction of synthetic lethality in tumor cells producing 2HG: qHTS for the HT-1080-IDH1KD cell line; HT-1080 IDH1 knockdown viability, ATP luminescence, 48 h; Potency, µM (titrated, usually from 46.1 µM), without a hit: at the top dose activity, negative = toxicity, actives largely listed as cytotoxic; hit rate 2% among 360,000;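 also: 0% = DMSO wells and -100% = cell-free medium wells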
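% activity derives from luminescence (CellTiter-Glo), normalised to DMSO and no-cell wells. HT-1080-IDH1KD cells, 750/well, had 48 h compound exposure at 37 °C.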
DT40 TDP1 CPT: qHTS for Inhibitors of human tyrosyl-DNA phosphodiesterase 1 (TDP1): qHTS in cells in presence of CPT; chicken DT40 Tdp1-/-;hTDP1 cells + 20 nM CPT, ATP luminescence, 48 h; hit rate 12% among 420,000; Potency, µM (series often up to 46.2 µM), without a hit: at the top dose activity change, negative = growth inhibition, most hits filed as inhibitors; also: nearly all actives have a fitted effect of over 55% in size
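Cell growth measured by CellTiter-Glo luminescence after a minimum 48 h, 37 C compound exposure with 20 nM CPT in Tdp1-knockout DT40 cells stably expressing hTDP1, seeded 400/well; qHTS titration format.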
KB-3-1 cytotox: qHTS assay for MDR1-selective chemotherapeutics: Primary screen using the parental adenocarcinoma cell KB-3-1; Potency, µM (titrated, usually from 46.1 µM), usual class: cytotoxic; KB-3-1 viability, CellTiter-Glo ATP luminescence, 72 h; hit rate 1.4% among 400,000; also: nearly all actives have a fitted effect of over 60% in size
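Luminescent ATP read-out (CellTiter-Glo) measures survival of drug-naive KB-3-1 cells after 72 h compound exposure at 37 °C. Titration series was screened from lowest to highest concentration, with DMSO vehicle plates as background controls.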
Starred values were filed as active, the others as inactive; [ ] = another dose, or the depositor's remark. Calls follow the shape of the dose curve; as a rule, active = well fitted curve in the direction sought with a large enough effect; inconclusive = small, poorly fitted or top-dose-only effect, or another doubt; inactive = no such curve, though single readings can be large; an effect the other way counts as inactive or inconclusive. Unless noted, % is scaled to controls: 0 for no effect and ±100 for the full control effect; potency is read from the fitted curve at half-maximal effect.

CCOc1ccccc1N1CCN(C(=O)Cc2ccc(S(=O)(=O)N3CCOCC3)s2)CC1 was read as KB-V1 MDR tox 23µM*, TDP1 cell noCPT 21µM*, HT1080-NT tox -3%, HT1080 IDH1KD tx 1%, DT40 TDP1 CPT inconclusive and KB-3-1 cytotox inactive.
Screening O=C(Nc1cccc(S(=O)(=O)N2CCCC2)c1)c1ccc2ccccc2n1 returned KB-V1 MDR tox inactive, TDP1 cell noCPT 23µM*, HT1080-NT tox -15%, HT1080 IDH1KD tx -3%, DT40 TDP1 CPT 21µM* and KB-3-1 cytotox inconclusive.
`COCCNC(=O)CSc1nnc(CCCN2C(=O)c3cccc4cccc(c34)C2=O)n1-c1ccccc1` gave KB-V1 MDR tox inactive, TDP1 cell noCPT inconclusive, HT1080-NT tox 11%, HT1080 IDH1KD tx 15%, DT40 TDP1 CPT -22% and KB-3-1 cytotox inactive.
`CCOC(=O)CC1CCCCN1C(=O)c1cc(COc2cccc3cnccc23)on1` (stereo not drawn) gave KB-V1 MDR tox inconclusive, TDP1 cell noCPT 3.7µM*, HT1080-NT tox 23µM*, HT1080 IDH1KD tx 4.1µM*, DT40 TDP1 CPT 1.6µM* and KB-3-1 cytotox inactive.
`CCN(Cc1ccccc1)C(=O)Cn1cc(S(=O)(=O)Cc2cccc(Cl)c2)c2ccccc21` gave KB-V1 MDR tox inconclusive, TDP1 cell noCPT inconclusive, DT40 TDP1 CPT inconclusive and KB-3-1 cytotox inactive.
Cc1ccc(-n2ncc3c2CCCC3NC(=O)CCc2c(C)noc2C)cc1C (stereo not drawn) was read as KB-V1 MDR tox inactive, TDP1 cell noCPT -68%, HT1080-NT tox -4%, HT1080 IDH1KD tx 4%, DT40 TDP1 CPT -63% and KB-3-1 cytotox inactive.
For CCOC(=O)[C@@H]1[C@H]2COc3ccc(Br)cc3[C@@H]2N2C(=O)N(c3ccccc3)C(=O)[C@@]12C the results were KB-V1 MDR tox inactive, TDP1 cell noCPT -17%, HT1080-NT tox -3%, HT1080 IDH1KD tx 0%, DT40 TDP1 CPT inconclusive and KB-3-1 cytotox inactive.
COc1ccccc1-c1nnc2n1N=C(c1ccc(O)c(O)c1)CS2 was read as KB-V1 MDR tox inconclusive, TDP1 cell noCPT 6.5µM*, HT1080-NT tox 0.21µM*, HT1080 IDH1KD tx inconclusive, DT40 TDP1 CPT 6.5µM* and KB-3-1 cytotox inconclusive.
For COC(=O)CCc1sc(Nc2ccc(OC)cc2)nc1-c1ccc(OC)cc1 the results were KB-V1 MDR tox inconclusive, TDP1 cell noCPT inconclusive, DT40 TDP1 CPT inconclusive and KB-3-1 cytotox inactive.
CCCC(=O)N(CCN(C(=O)CCC)c1ccccc1)c1ccccc1 was read as KB-V1 MDR tox 10µM*, TDP1 cell noCPT 21µM*, HT1080-NT tox 6%, HT1080 IDH1KD tx -7%, DT40 TDP1 CPT 12µM* and KB-3-1 cytotox inactive.
For COC(=O)C=CSC(=S)C1CCCC1=N (stereo not drawn) the results were KB-V1 MDR tox inactive, TDP1 cell noCPT -22%, HT1080-NT tox 14%, HT1080 IDH1KD tx -7%, DT40 TDP1 CPT 2% and KB-3-1 cytotox inactive.
For Cc1ccc(S(=O)(=O)c2c(C)cc(C)nc2Cl)cc1 the results were KB-V1 MDR tox 13µM*, TDP1 cell noCPT 3%, HT1080-NT tox 0%, HT1080 IDH1KD tx -1%, DT40 TDP1 CPT 6% and KB-3-1 cytotox inactive.
